The text below walks through data of PubChem BioAssay (NCATS).

Where “and” joins values, the source holds several entries; their conditions need not be identical. Equal values may be shown once. Inconclusive results are not listed. Unmarked numbers belong to inactive results. Calls of active or inactive are those of the source. The call rests on the fitted dose curve; in most records, active means well fitted cell-killing curve with a large enough effect; inconclusive means small, poorly fitted or top-dose-only effect, or effect the other way; inactive means no such curve, though single readings can be large or run the other way.
Potency means the concentration at half of the fitted maximal effect.

The test is described as follows: Viability qHTS for spleen associated tyrosine kinase inhibitor (SYKi) naive MV4-11 cells (AID 1963823). Further: nearly all actives have a fitted effect of over 40% in size. The settings on record: MV4-11 AML viability, CellTiter-Glo luminescence, 72 h; series mostly up to 45 µM; viability (% of control): at the top concentration. The method, boiled down: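 Viability of MV4-11 AML cells lacking prior SYK inhibitor exposure is scored by CellTiter-Glo luminescence following 72 hr compound incubation at 37 C, 5% CO2, seeded at 500 cells per well.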
(In qHTS, concentration-response curves come from the screen itself.)
Take `C=C1C(O)CC2C(C(=O)O)=COC(O[C@@H]3O[C@H](COC(=O)c4ccc(O)cc4)[C@@H](O)[C@H](O)[C@H]3O)C12` (stereo not given in full): the “viability (% of control)” value is 78.4% [at 17.3 µM].

Regarding `CC(=O)O[C@@H]1[C@H]2[C@@H](OC(=O)c3ccccc3)[C@@H](C)C[C@]2(O)[C@H](OC(C)=O)[C@@]2(C)[C@@H]3CC(C)(C)C(=O)[C@]3(OC(C)=O)C[C@@]12C`, the “viability (% of control)” value was 57.8% [at 17.3 µM]. For the compound `CC1C/C=C/C=C\CCCCC(O)C/C=C/C(=O)O1` (stereo not given), the “viability (% of control)” value was 87.2%. As to `Cc1cc(Cl)ccc1COc1ccnn1-c1cc(C(=O)O)ccn1`, the “viability (% of control)” value is 78.9%. Consider `COc1ccc(CCC(=O)c2c(O)cc(O)cc2O[C@@H]2O[C@H](CO)[C@@H](O)[C@H](O)[C@H]2O)cc1`, for which the Potency is 7960 nM (active). Still for that read-out and setting: with `CC1CC2(O)OC(=O)C3=C2C(CCC3)[C@@]12C[C@@H](c1ccoc1)OC2=O` (stereo not given in full) the figure was 321 nM (active).

For the compound `S=c1ssc2c1CCC2`, the “viability (% of control)” value is 70.5%. Consider `C#CC(=O)N(c1ccc(OC)cc1OC)C(C(=O)NCC(=O)OCC)c1cccs1` (stereo not given), for which the Potency was 116 nM (active). On to `COC(=O)Cc1cc2c(c([N+](=O)[O-])c1)N(C(=O)CC[C@H](N)C(=O)O)CC2`, for which the “viability (% of control)” value was 85.7%. In the case of `CN1CCC(Nc2ncc3ncnc(Nc4ccc(F)c(Cl)c4)c3n2)CC1`, the Potency is 9.44 µM (active) and 9.2 µM (active).
